Results reported in PubChem BioAssay (NCATS).
Inconclusive results are not listed. The source made the active and inactive calls. The call rests on the fitted dose curve; in most records, active means well fitted curve in the direction sought with a large enough effect; inconclusive means small, poorly fitted or top-dose-only effect, or another doubt; inactive means no such curve, though single readings can be large; an effect the other way counts as inactive or inconclusive.

Assays:
KB-3-1 = test: Cytotoxic Profiling of Annotated Libraries Using Quantitative High-Throughput Screening (AID 1296008); details: Five cell lines viability, CellTiter-Glo ATP luminescence, 48-72 h; max response: active compounds read low; further: nearly all actives have a fitted effect of over 60% in size
Method in brief: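 Compounds were pin-transferred onto cells and incubated 48 or 72 hr at 37 degree Celsius, 95% humidity. CellTiter-Glo was added, plates sat 10 min at room temperature, then ATP-coupled luminescence was imaged as the viability read-out.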

C33A = test: Primary qHTS to identify gynecologic anti-cancer compounds using libraries of approved drugs and bioactive compounds (AID 1345084); details: Gynecologic cancer cell panel viability, ATPlite luminescence, 48 h; series mostly up to 57.5 µM; further: nearly all actives have a fitted effect of over 55% in size
Method in brief: (§1)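 In this quantitative HTS, cell killing is estimated from loss of ATP-dependent luciferase light. Cells see five compound concentrations over a 48 h exposure.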

Es-2 = test: as above; details: Gynecologic cancer cell panel viability, ATPlite luminescence, 48 h; series mostly up to 57.5 µM
Method in brief: as §1

Hek293T = test: as above; details: Gynecologic cancer cell panel viability, ATPlite luminescence, 48 h, control line for the selectivity index; series mostly up to 57.5 µM
Method in brief: as §1

JEG-3 = test: as above; details: Gynecologic cancer cell panel viability, ATPlite luminescence, 48 h; series mostly up to 57.5 µM
Method in brief: as §1

HeLa = test: as above; details: Gynecologic cancer cell panel viability, ATPlite luminescence, 48 h; series mostly up to 57.5 µM
Method in brief: as §1

OV90 = test: as above; details: Gynecologic cancer cell panel viability, ATPlite luminescence, 48 h; series mostly up to 57.5 µM
Method in brief: as §1

CAOV3 = test: as above; details: Gynecologic cancer cell panel viability, ATPlite luminescence, 48 h; series mostly up to 57.5 µM
Method in brief: as §1

CASKI = test: as above; details: Gynecologic cancer cell panel viability, ATPlite luminescence, 48 h; series mostly up to 57.5 µM
Method in brief: as §1
On the % scale 0 is the no-effect control and ±100 the full control effect; potency means the concentration at half of the fitted maximal effect.

O=C(Nc1ccc(Cl)cc1F)c1ccccc1O
inactive: Potency (JEG-3)
active: Potency (KB-3-1) 13 µM | Potency (C33A) 14.1 µM | Potency (Es-2) 15.8 µM | Potency (Hek293T) 17.8 µM

O=C(c1cccc(Cl)c1F)N1CCN(Cc2cccc(Nc3nccs3)n2)CC1
inactive: Potency (C33A) | Potency (Es-2) | Potency (JEG-3) | Potency (OV90)
active: Potency (KB-3-1) 1.16 µM | Potency (HeLa) 1 µM

COc1cc2c(NC3CCN(CC4CCCCC4)CC3)nc(N3CCCN(C(C)C)CC3)nc2cc1OCCCN1CCCCC1
active: Potency (KB-3-1) 3.66 µM | Potency (C33A) 14.1 µM | Potency (CAOV3) 3.98 µM | Potency (Es-2) 3.98 µM | Potency (Hek293T) 20 µM | Potency (JEG-3) 5.62 µM | Potency (OV90) 3.16 µM

CCCN1CCC(c2cccc(S(C)(=O)=O)c2)CC1
inactive: max response (KB-3-1) -3.93% | Potency (C33A) | Potency (Es-2) | Potency (HeLa) | Potency (Hek293T) | Potency (OV90)

COc1c(Nc2ncc(Cl)c(N[C@H]3[C@@H](C(N)=O)[C@@H]4C=C[C@H]3C4)n2)ccc2c1CC[C@@H](N1CCOCC1)CC2
active: Potency (KB-3-1) 18.4 µM
inactive: Potency (C33A) | Potency (CASKI) | Potency (Es-2) | Potency (HeLa) | Potency (Hek293T) | Potency (JEG-3) | Potency (OV90)

Oc1ccc(CNc2ccccc2F)c2cccnc12
inactive: Potency (JEG-3)
active: Potency (KB-3-1) 5.8 µM

Cc1ccc(C(=O)N(CCCN)C(c2oc3cc(Cl)ccc3c(=O)c2Cc2ccccc2)C(C)C)cc1 (stereo unspecified)
inactive: Potency (OV90)
active: Potency (KB-3-1) 0.0065 µM

C=C1C(=O)O[C@@H]2[C@H]1CCC(C)=C1CCC(=O)O[C@]12C
inactive: max response (KB-3-1) -23.5% | Potency (CASKI) | Potency (HeLa)

Cc1ccc(C(=O)N(CCCN)C(c2nc3cc(Cl)ccc3c(=O)n2Cc2ccccc2)C(C)C)cc1 (stereo unspecified)
active: Potency (KB-3-1) 0.0082 µM | Potency (CAOV3) 25.1 µM | Potency (CASKI) 25.1 µM
inactive: Potency (OV90)

N#Cc1ccc(-c2cnc3[nH]cc(NC(=O)c4cccnc4)c3c2)cc1
inactive: max response (KB-3-1) -24.8% | Potency (C33A) | Potency (CAOV3) | Potency (CASKI) | Potency (Hek293T) | Potency (JEG-3)

Cc1c(NC(=O)c2cc(C(N)=O)nc3cc(F)ccc23)c(C(F)(F)F)nn1Cc1ccc(C#N)cc1
inactive: max response (KB-3-1) 4.52% | Potency (C33A) | Potency (CAOV3) | Potency (CASKI) | Potency (Es-2) | Potency (Hek293T) | Potency (JEG-3) | Potency (OV90)

COC(=O)N[C@@H](C)CNc1nccc(-c2cn(C(C)C)nc2-c2cc(Cl)cc(NS(C)(=O)=O)c2F)n1
inactive: max response (KB-3-1) -3.34% | Potency (C33A) | Potency (CAOV3) | Potency (CASKI) | Potency (HeLa) | Potency (Hek293T) | Potency (OV90)

CC1(C)CC(NC(=O)C(=O)Nc2ccc(Br)cc2)CC(C)(C)N1
inactive: Potency (C33A) | Potency (CAOV3) | Potency (JEG-3) | Potency (OV90)
active: Potency (KB-3-1) 4.61 µM | Potency (HeLa) 14.1 µM

CC1(C)CC[C@]23CO[C@@]4(CCC5[C@@]6(C)CC[C@H](O[C@@H]7OC[C@H](O[C@@H]8O[C@H](CO)[C@@H](O)[C@H](O)[C@H]8O)[C@H](O)[C@H]7O[C@@H]7O[C@H](CO)[C@@H](O[C@@H]8O[C@H](CO)[C@@H](O)[C@H](O)[C@H]8O)[C@H](O)[C@H]7O)[C@@](C)(CO)C6CC[C@@]5(C)[C@]4(C)C[C@H]2OC2OCC(O)C(O)C2O)C3C1 (stereo partly specified)
inactive: max response (KB-3-1) -11.5% | activity change, negative = cytotoxicity (C33A) -28.5% [at 6.55 µM] | activity change, negative = cytotoxicity (HeLa) -27.3% [at 6.55 µM]

CNC(=O)c1ccccc1Nc1cc(Nc2ccc(N3CCOCC3)cc2OC)ncc1C(F)(F)F
inactive: max response (KB-3-1) -12.1% | Potency (C33A) | Potency (CAOV3) | Potency (CASKI) | Potency (Es-2) | Potency (Hek293T) | Potency (JEG-3) | Potency (OV90)
